# Data reported in article PMC7862700, “An all-to-all approach to the identification of sequence-specific readers for epigenetic DNA modifications on cytosine”.
# Assays:
# Test in all cases: DAPPL (digital affinity profiling via proximity ligation, sequencing); 10 mM Tris-HCl pH 7.5, 50 mM NaCl, 1 mM DTT, 4% glycerol, room temperature, 30 min; GST-TFs on glutathione beads, 16-mer random dsDNA library, 0.1% formaldehyde crosslink after washing; high values mean tight binding
# Conditions in all cases: protein: recombinant; tags: N-terminal GST; dsDNA, one strand shown
# FEV = biological target: T1, FEV (Homo sapiens, UniProt Q99581 1-238)
# T1 sequence: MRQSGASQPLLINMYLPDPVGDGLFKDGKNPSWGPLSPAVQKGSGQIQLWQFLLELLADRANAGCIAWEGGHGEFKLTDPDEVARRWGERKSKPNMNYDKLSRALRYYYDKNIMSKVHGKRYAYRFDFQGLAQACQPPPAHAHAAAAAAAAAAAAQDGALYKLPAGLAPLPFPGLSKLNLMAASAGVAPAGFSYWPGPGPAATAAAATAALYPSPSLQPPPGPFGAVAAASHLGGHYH
# Procedure, shortened: (§1)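 Human transcription factors fused to GST were expressed in yeast, captured on glutathione beads, given DNA barcodes and pooled with a GST-only negative control. Pools were incubated with 200 nmole of a 16-mer random double-stranded DNA library in Tris/NaCl/DTT/glycerol buffer at room temperature for 30 min. They were then washed, crosslinked with 0.1% formaldehyde, proximity-ligated (BsaI/T4 ligase, 1 h, 37 °C), PCR-amplified and sequenced on an Illumina NextSeq500. Binding signal is each 6-mer's read frequency for a factor divided by its frequency for the GST control.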
# ETV5 = ETV5 (Homo sapiens, UniProt P41161 1-510)
# Procedure, shortened: as §1
# ELF3 = biological target: T2, ELF3 (Homo sapiens, UniProt P78545 1-371)
# T2 sequence: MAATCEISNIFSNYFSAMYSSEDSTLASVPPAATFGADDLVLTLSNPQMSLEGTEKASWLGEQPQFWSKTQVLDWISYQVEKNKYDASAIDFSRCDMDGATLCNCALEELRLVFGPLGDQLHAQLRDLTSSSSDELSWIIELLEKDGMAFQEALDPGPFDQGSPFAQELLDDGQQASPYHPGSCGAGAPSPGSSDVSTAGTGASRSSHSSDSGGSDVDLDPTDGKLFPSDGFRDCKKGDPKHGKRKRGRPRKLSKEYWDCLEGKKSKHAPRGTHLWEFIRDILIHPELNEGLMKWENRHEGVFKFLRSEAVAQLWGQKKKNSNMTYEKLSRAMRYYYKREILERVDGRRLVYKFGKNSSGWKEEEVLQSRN
# Procedure, shortened: as §1
# SPDEF = biological target: T3, SPDEF (Homo sapiens, UniProt O95238 1-335)
# T3 sequence: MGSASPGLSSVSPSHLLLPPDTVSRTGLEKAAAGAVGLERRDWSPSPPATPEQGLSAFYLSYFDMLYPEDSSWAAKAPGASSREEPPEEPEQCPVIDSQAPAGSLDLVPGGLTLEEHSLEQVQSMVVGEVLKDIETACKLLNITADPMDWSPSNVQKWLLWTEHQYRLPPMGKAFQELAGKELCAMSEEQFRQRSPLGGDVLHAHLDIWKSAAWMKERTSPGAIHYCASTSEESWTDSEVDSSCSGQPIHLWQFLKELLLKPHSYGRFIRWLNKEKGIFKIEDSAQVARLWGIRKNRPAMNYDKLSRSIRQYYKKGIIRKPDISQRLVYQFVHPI
# Procedure, shortened: as §1
# ETV7 = biological target: T4, ETV7 (Homo sapiens, UniProt Q9Y603 1-341)
# T4 sequence: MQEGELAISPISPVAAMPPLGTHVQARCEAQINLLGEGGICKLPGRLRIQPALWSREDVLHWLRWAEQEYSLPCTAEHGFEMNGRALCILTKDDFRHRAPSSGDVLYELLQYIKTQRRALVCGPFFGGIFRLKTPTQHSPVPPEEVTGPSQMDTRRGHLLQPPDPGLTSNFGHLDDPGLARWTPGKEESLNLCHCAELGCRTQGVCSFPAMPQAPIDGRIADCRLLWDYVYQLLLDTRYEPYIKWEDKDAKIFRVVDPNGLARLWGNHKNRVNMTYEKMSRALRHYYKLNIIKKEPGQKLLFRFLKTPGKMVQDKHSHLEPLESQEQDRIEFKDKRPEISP
# Procedure, shortened: as §1
# ETV5, sequence (P41161 whole entry): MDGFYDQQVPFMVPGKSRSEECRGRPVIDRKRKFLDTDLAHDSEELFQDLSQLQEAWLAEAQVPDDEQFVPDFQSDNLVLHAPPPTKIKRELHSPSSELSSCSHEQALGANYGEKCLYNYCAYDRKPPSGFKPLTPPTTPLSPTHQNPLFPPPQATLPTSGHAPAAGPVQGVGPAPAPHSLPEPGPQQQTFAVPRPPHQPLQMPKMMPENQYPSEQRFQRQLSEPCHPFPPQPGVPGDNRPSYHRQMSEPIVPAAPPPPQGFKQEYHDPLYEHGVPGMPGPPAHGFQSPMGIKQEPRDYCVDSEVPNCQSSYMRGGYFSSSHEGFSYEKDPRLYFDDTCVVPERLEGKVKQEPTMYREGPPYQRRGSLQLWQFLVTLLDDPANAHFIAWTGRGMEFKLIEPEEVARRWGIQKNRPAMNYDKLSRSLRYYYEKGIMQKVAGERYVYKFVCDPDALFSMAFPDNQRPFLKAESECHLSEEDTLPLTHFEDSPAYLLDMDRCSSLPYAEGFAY
sequence,measurement,setting,value
TGACGG,binding signal,FEV,"1.06 fold enrichment (6-mer frequency, TF over GST control)"
same,binding signal,ETV5,"1.04 fold enrichment (6-mer frequency, TF over GST control)"
same,binding signal,ELF3,"1.06 fold enrichment (6-mer frequency, TF over GST control)"
same,binding signal,SPDEF,"1.06 fold enrichment (6-mer frequency, TF over GST control)"
same,binding signal,ETV7,"1.02 fold enrichment (6-mer frequency, TF over GST control)"
